Bioassay records (PubChem)
PPC-1+TRAIL kill: PPC-1 cancer cell killing with TRAIL present; PPC-1 cells + TRAIL, ATPLite viability luminescence; AID 1443; 220,000 tested, 0.41% active; cell killing (% activity), % at 4 µM or 5 µM;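 active means cell killing above 50% in the first pass at 4 µM, then a duplicate retest at 5 µM averaging 50% or more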;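 further: plate controls were cells with TRAIL plus DMSO for no effect and medium-only wells lacking cells for full effect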
TRAIL sens C8: caspase-8 TRAIL sensitization | inhibition (viability loss, TRAIL sensitization), % at 10 µM | 360,000 tested, 1% active | NB7+C8 cells + TRAIL, ATPlite viability luminescence;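 active means compounds causing at least 50% loss of cell viability in the single-dose screen, relative to plate controls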
SENP6 inh: inhibitors of human SENP6 protease. Q9GZR1. 330,000 tested, 1.8% active. Recombinant SENP6 catalytic domain, aminoluciferin luminescence. inhibition, % at 10 µM;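 active means inhibition above about 50% at the single tested dose, limit read from the data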;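 further: plate controls were DMSO wells with enzyme for no effect and DMSO wells lacking enzyme for full effect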
SENP8 block-1: blocks the human protease SENP8 | Q96LD8 | purified SENP8, Z-RLRGG-aminoluciferin cleavage, luminescence | inhibition, % at 10 µM | 330,000 tested, 1.2% active | AID 2540; in the data active means inhibition above about 50%
Target sequence (Q96LD8 whole entry, looked up): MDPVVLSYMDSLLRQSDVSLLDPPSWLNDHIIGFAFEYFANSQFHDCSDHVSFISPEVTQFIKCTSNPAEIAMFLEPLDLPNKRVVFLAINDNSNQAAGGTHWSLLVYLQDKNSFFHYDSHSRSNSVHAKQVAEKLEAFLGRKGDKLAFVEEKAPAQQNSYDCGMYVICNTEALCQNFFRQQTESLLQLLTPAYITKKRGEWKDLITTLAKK
SENP7 block: blocks the human protease SENP7; Q9BQF6; recombinant SENP7, Z-RLRGG-aminoluciferin luminescence, 40 min; inhibition, % at 5 µM; 330,000 tested, 1.5% active; AID 434973;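 active means inhibition above about 50% at the single test dose, limit read from the data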;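 further: plate controls were DMSO with enzyme for no effect and no enzyme buffer wells for full effect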
Target sequence (Q9BQF6 706-1050 limits assumed): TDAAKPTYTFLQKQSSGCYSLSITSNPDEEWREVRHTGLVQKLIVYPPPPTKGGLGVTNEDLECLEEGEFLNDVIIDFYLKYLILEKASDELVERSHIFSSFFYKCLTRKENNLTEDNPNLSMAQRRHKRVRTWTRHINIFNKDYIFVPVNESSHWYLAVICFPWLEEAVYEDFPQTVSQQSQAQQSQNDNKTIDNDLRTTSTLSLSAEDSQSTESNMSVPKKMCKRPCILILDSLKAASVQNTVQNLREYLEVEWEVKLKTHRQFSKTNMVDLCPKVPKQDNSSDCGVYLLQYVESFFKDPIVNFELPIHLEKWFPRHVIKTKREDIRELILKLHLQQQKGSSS
SENP8 block-2: inhibitors of human SENP8 protease. inhibition, % at 20 µM. Q96LD8. recombinant SENP8, Nedd8 substrate fluorescence. 360,000 tested, 0.64% active. AID 602440; in the data active means inhibition mostly above about 40%, no sharp cut-off; inactive means mostly below about 27%
Numbers without * were called inactive; . = not tested or not shown. Hits are enriched below; roughly 3% of the tested compounds scored in any of these assays.

SMILES	PPC-1+TRAIL kill	TRAIL sens C8	SENP6 inh	SENP8 block-1	SENP7 block	SENP8 block-2
O=C(c1ccc(-c2ccccc2Cl)o1)N1CCC1	.	12	5	-5	-3	18
CCN(CC)c1ccc(C(=C2C=CC(=[N+](CC)CC)C=C2)c2ccc(N(CC)CC)cc2)cc1	.	88*	.	.	.	25
CC(=O)/C(=N/Nc1ccc(Br)cc1)N1CCCc2ccccc21	8	6	-9	3	5	33
CNC(=O)N(O)C1N(/N=C/c2ccc(N(C)C)cc2)C(=S)SC1(C)C (stereo not given)	.	5	-11	-7	-2	-91
Cc1cccc(-c2cc3nc(C)cc(C)n3n2)c1	6	7	-3	54*	78*	-315
CC(C)(C)c1ccc(C(=O)Nc2ccc([N+](=O)[O-])cn2)cc1	27	11	-38	-19	12	20
COc1ccc(CC(=O)NNS(=O)(=O)c2cccc([N+](=O)[O-])c2)cc1OC	.	10	-7	3	-5	14
CN1C(=O)/C(=C/c2cc(N=Nc3ccccc3)ccc2O)SC1=S	32	8	22	21	17	39*
Cc1c(NC(=O)COC(=O)c2cc(-c3ccc(-c4ccccc4)cc3)nc3ccccc23)c(=O)n(-c2ccccc2)n1C	81*	87*	.	.	.	-398
Cc1cccc(NC(=O)c2cccc(NC(=O)c3ccccc3)c2)n1	.	-19	15	4	1	12
O=C1C(=Cc2ccccc2Cl)CCc2ccccc21	.	53*	.	.	.	11
CC1=NNC(=O)/C1=C\c1cn(-c2ccccc2)nc1-c1ccc(Cl)cc1	2	87*	-16	-7	-1	8
COCCN(C(=O)c1ccccc1F)c1nnc(-c2ccc(OC)cc2)s1	.	15	3	-2	-3	-14
CCN(c1ccccc1)S(=O)(=O)c1ccc(Cl)c(C(=O)N(CC2CCCO2)C2CCS(=O)(=O)C2)c1 (stereo not given)	20	-1	-3	1	5	8
Cc1ccc(N(CCC#N)C(=O)CCl)cc1C	3	87*	6	3	3	0
CCN(CC(=O)Nc1cc(Cl)ccc1C)C(=O)c1cc([N+](=O)[O-])ccc1N1CCOCC1	.	13	0	4	4	11
CCOC(=O)N1CCN(C(=O)COC(=O)c2ccc(S(=O)(=O)N(CC)CC)cc2)CC1	.	-2	2	-13	5	-5
CN(C)c1cccc2c1c(NC(=O)Nc1ccccc1)nn2C	6	-35	24	7	12	-93
c1ccc2sc(SCc3ccc(-c4nnco4)cc3)nc2c1	12	13	96*	89*	89*	-9
Cc1ccc(C)c(C(=O)O/N=C(\N)c2ccc(Br)cc2)c1	-17	78*	0	3	0	21
Cc1nc(-c2cccc(NC(=O)c3ccc(-n4nccc4C)cc3)c2)cs1	.	60*	-9	-12	-5	-18
OC1(Cc2ccccc2)CCNCC1	6	0	-15	-11	-5	21
Cc1cc(C)c2c(N)c(-c3nc4ccccc4[nH]3)sc2n1	-1	-2	-8	-4	1	-485
Cc1cccc(NC(=O)c2nc[nH]c2C(=O)N[C@@H](CCCCNC(=O)OC(C)(C)C)C(=O)OC(C)(C)C)c1	10	51*	-8	-13	-8	7
COc1cccc(-n2c(O)c(C=NCc3ccccn3)c3ccccc3c2=O)c1	9	-1	-10	-8	2	13
SMILES	PPC-1+TRAIL kill	TRAIL sens C8	SENP6 inh	SENP8 block-1	SENP7 block	SENP8 block-2
COc1ccccc1N(Cc1ccccc1)S(=O)(=O)c1cccc(C(=O)Nc2cc(C)ccn2)c1	.	61*	42	26	-2	11
Fc1c(F)c(F)c(/C=N/NC(=S)Nc2cccnc2)c(F)c1F	38	18	-12	-15	-8	10
Cc1ccc(OCC(=O)O)c(-n2nc3ccccc3n2)c1	-2	13	-29	-14	-5	-365
Cc1cc(NC(=O)c2ccc3c(c2)OCO3)no1	19	51*	6	-9	14	12
Cc1ccc(C)c(NNC(N)=S)c1	2	3	-22	-7	-1	15
O=c1cc(-c2ccccc2)oc2cc(O)cc(O)c12	.	17	35	43	23	15
COc1ccccc1C1N=C(c2ccccc2C)NO1 (stereo not given)	.	13	83*	75*	78*	25
Cc1cc(N/N=C/c2ccc(O)cc2O)nc(-c2ccccc2O)n1	34	77*	.	.	.	-225
CCc1nnc(NS(=O)(=O)c2ccc(N=Cc3c(C)[nH]n(-c4ccc(C)c(C)c4)c3=O)cc2)s1	44	56*	14	-8	-5	25
O=C(Nc1ccc2c(c1)OCO2)c1ccncc1	-2	2	-3	-17	-15	14
Cc1ccc(S(=O)(=O)N[C@H](C(=O)NC2CCC(C)CC2)C(C)C)cc1 (stereo not given in full)	.	1	-11	-6	-11	20
CC(C)Cc1csc(NC(=O)c2ccc(F)cc2)c1C(=O)O	-8	3	89*	84*	2	-49
CCC(=O)Nc1cc(SCCO)cc([N+](=O)[O-])c1	15	-12	6	-7	-9	8
CC1(C)N=C(N)N=C(N)N1c1ccccc1	14	85*	-21	-6	-2	7
COc1ccccc1NC(=O)c1nc(S(=O)(=O)Cc2ccccc2)ncc1Cl	.	94*	-3	7	6	23
COc1cc(C(=O)O/N=C(\N)c2cccc([N+](=O)[O-])c2)cc(OC)c1OC	15	12	-19	3	2	24
CCOC(=O)c1sc2nc(Cc3ccc(Cl)cc3)[nH]c(=S)c2c1C	-10	-2	2	1	2	-10
CC(C)C[C@@H](CN1CCCC1CN1C(=S)NC[C@@H]1Cc1ccc(O)cc1)N1C[C@H](Cc2ccc(O)cc2)N(CC2CCCCCC2)C1=S (stereo not given in full)	.	53*	.	.	.	15
O=C1CCCS(=O)(=O)c2ccccc21	22	-4	-31	1	8	-49
O=C1c2ccccc2C(=O)c2[nH]c(=O)[nH]c21	.	75*	65*	35	36	55*
CC1(C)N=C(N)N=C(N)N1c1ccc(CCCCc2ccccc2)cc1	.	65*	.	.	.	12
C/C(=N\NC(=O)c1cc(-c2cccnc2)nc2ccccc12)c1ccc(O)cc1O	51*	9	1	-3	8	16
Cc1cccc(NC(=O)c2ccoc2C)n1	9	-6	39	5	31	-5
O=C1C=C(N2CCCCC2)c2ccccc2C1=O	.	94*	93*	83*	55*	-432
